Records with an inconclusive call do not appear. A call without a number means that no potency is given here. Active and inactive are the calls of the source. Calls come from the whole dose curve; as a rule, active = well fitted inhibition curve with a large enough effect; inconclusive = small, poorly fitted or top-dose-only effect; inactive = flat fitted curve, though single readings scatter.

Sequence of Calcium and integrin-binding protein 1 (Homo sapiens) (Q99828 whole entry, looked up): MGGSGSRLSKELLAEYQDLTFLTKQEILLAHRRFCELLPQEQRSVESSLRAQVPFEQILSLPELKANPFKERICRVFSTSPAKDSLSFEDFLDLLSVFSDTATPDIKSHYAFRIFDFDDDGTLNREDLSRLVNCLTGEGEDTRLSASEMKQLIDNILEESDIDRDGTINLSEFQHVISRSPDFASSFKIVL

The target in the experiment is Calcium and integrin-binding protein 1 (Homo sapiens) (UniProt Q99828). The experiment in a line: Primary qHTS for Identification of Calcium Integrin Binding Protein 1 (CIB1) Competitor (AID 1508620).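 Note: GST tagged CIB1 binding a fluorescein labelled alphaIIb integrin peptide tracer; top concentration of the series differs between compounds.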 The note with it: CIB1-GST / FITC-alphaIIb peptide fluorescence polarization; series mostly up to 114 µM. An outline of the steps:
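Fluorescence polarization competition: CIB1-GST (1 uM final) preincubated with compound 15 min at room temperature, then FITC-labeled alphaIIb peptide (100 nM final) added for another 15 min. Polarization read at Ex 480/Em 540.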
A general note: In qHTS, concentration-response curves come from the screen itself.
Regarding `CC1=CC(=O)[C@H]2C(C)(C)CCC[C@]2(C)[C@@]1(O)CO`, the Potency entry is “inactive”.

In the case of `Nc1ncnc2c1ncn2CCNCCCCCO`, the Potency entry is “inactive”. Turning to `CC1OC(OC2CCC3(C)C(CCC4(C)C3CC=C3C5CC(C)(C)CCC5(C(=O)OC5OC(CO)C(O)C(O)C5O)CCC34C(=O)O)C2(C)C)C(O)C(O)C1O` (stereo not given), the Potency entry was “inactive”.

Regarding `CC(=O)OCC1(O)CCC2C(COC3OC(CO)C(O)C(O)C3OC(=O)/C=C/c3ccc(O)cc3)=COC(OC(=O)CC(C)C)C21` (stereo not given), the Potency entry was “inactive”. As for `COC(=O)C1(C)c2[nH]c3ccccc3c2CCN1C(=O)CCl` (stereo not given), the Potency entry was “inactive”.

Turning to `CC1(C)CCCC2(C)C1C(O)C=C(CO)C2(O)CO` (stereo not given), the Potency entry was “inactive”. Take `CC1=C(CCC(C)CC(=O)O)[C@@]2(C)CCCC(C)(C)C2CC1=O` (stereo not given in full): the Potency result was “inactive”. With `CCC1=CC2CN(C1)Cc1c([nH]c3ccccc13)[C@@](C(=O)OC)(c1cc3c(cc1OC)N(C)[C@H]1[C@@](O)(C(=O)OC)[C@H](OC(C)=O)[C@]4(CC)C=CCN5CC[C@]31[C@@H]54)C2` (stereo not given in full), the Potency entry is “inactive”. Consider `O=C(N/N=C/c1ccc(O)c(O)c1)c1cc2ccccc2cc1O`, for which the Potency entry is “inactive”. With `O=C(Nc1c(-c2cccs2)nc2ccccn12)c1ccc(Cl)cc1`, the Potency entry is “inactive”. `Nc1nc(-n2cc(C(=O)O)c(=O)c3cc(F)c(N4CC(O)C4)c(Cl)c32)c(F)cc1F`: the Potency result was “inactive”.

On to `O=C(Nc1ccn[nH]1)c1c(F)cccc1F`, for which the Potency result was “inactive”. With `NC1(C(=O)NC(CCO)c2ccc(Cl)cc2)CCN(c2ncnc3[nH]ccc23)CC1` (stereo not given), the Potency entry was “inactive”. With `CN(C)CCn1cc(S(=O)(=O)c2cccc(F)c2)c2cccnc21`, the Potency result was “inactive”. For `CC(=O)c1cc(C(=O)N[C@@H](C)Cn2ccc(-c3ccc(C#N)c(Cl)c3)n2)[nH]n1` the value was “inactive”.

(Values after PubChem BioAssay (NCATS).)
